# Experimental data published in PubChem BioAssay (Tox21).
# A number with no mark means an inactive call. Records with an inconclusive call do not appear. A call without a number means that no potency is given here. The source made the active and inactive calls. Unless noted, calls come from the whole dose curve; as a rule, active = well fitted curve in the direction sought with a large enough effect in the repeat runs; inconclusive = weak or mixed curves; inactive = no such curve, though single readings can be large; an effect the other way counts as inactive or inconclusive.
# Legend:
# [1] = qHTS assay to identify small molecule agonists of the estrogen receptor alpha (ER-alpha) signaling pathway in the presence of an antagonist - cell viability counter screen (AID 1259386);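 note: series mostly up to about 92 µM; cells exposed to compounds for 22 h at 37 °C before the viability read; nearly all actives have a fitted effect of over 30% in size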
# In short: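 Viability counter screen using VM7Luc4E2 (full-length ER-alpha, four ERE-luciferase). The cells were treated with compounds alongside ICI-182,780 10.0nM for 22hr, and live-cell protease fluorescence was quantified with CellTiter-Fluor.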
# [2] = target: Progesterone receptor (Homo sapiens) (UniProt P06401); test: qHTS assay to identify small molecule agonists of the progesterone receptor (PR) signaling pathway (AID 1346784; calls by dose curve; note: nearly all actives have a fitted effect of over 30% in size)
# In short: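 PR-UAS-bla HEK 293T cells carrying a UAS-driven beta-lactamase reporter were seeded in medium with 2% charcoal-stripped FBS, preincubated 6 hr at 37C, then exposed to compounds in DMSO for 16 hr; agonism was read by LiveBLAzer B/G FRET fluorescence.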
# [3] = target: Progesterone receptor (Homo sapiens) (UniProt P06401); test: qHTS assay to identify small molecule antagonists of the progesterone receptor (PR) signaling pathway (AID 1346795; active = well fitted inhibition curve with a large enough effect in the signal ratio in the repeat runs, not every such curve was filed as active; the % refers to the signal ratio; note: potency is the fitted concentration of half-maximal effect)
# In short: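 PR-UAS-bla HEK293T cells carrying a UAS-driven beta-lactamase reporter were plated in medium with 2% charcoal-stripped FBS and rested 6 hr at 37C. Compounds were added with 1 nM R5020 (final) for 16 hr, then FRET substrate loaded 2 hr at room temperature.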
# [4] = qHTS assay to identify small molecule antagonists of the progesterone receptor (PR) signaling pathway - cell viability counter screen (AID 1346798); note: series mostly up to about 92 µM; nearly all actives have a fitted effect of over 50% in size
# In short: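 PR-UAS-bla HEK293T cells in medium with 2% charcoal-stripped FBS were treated with compounds plus R5020 for 16 hr at 37C. Cell viability was then read by CellTiter-Glo luminescence after 30 min at room temperature in the same wells.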
# [5] = qHTS assay to identify small molecule agonists of the progesterone receptor (PR) signaling pathway - cell viability counter screen (AID 1346799; calls by dose curve; note: nearly all actives have a fitted effect of over 45% in size)
# In short: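 PR-UAS-bla HEK293T cells, 3,000 per well in medium with 2% charcoal-stripped FBS, were preincubated 6 hr at 37C, then exposed to compounds for 16 hr; viability was read as CellTiter-Glo luminescence after 30 min at room temperature.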
# [6] = qHTS assay to identify small molecule agonists of the TGF-beta/Smad signaling pathway - cell viability counter screen (AID 1346829); note: top concentration of the series differs between compounds; nearly all actives have a fitted effect of over 45% in size
# In short: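 HEK 293T SBE-bla line, 5 hr compound exposure at 37 C, multiplexed CellTiter-Glo viability read by luminescence.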
# [7] = qHTS assay to identify small molecule agonists of the TGF-beta/Smad signaling pathway (AID 1346859; active = well fitted activation curve with a large enough effect in the signal ratio in the repeat runs, not every such curve was filed as active; the % refers to the signal ratio; note: series mostly up to about 77 µM)
# In short: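 HEK 293T cells stably carrying a beta-lactamase reporter driven by the Smad binding element were seeded overnight, exposed to DMSO-dissolved compounds for 5 hr at 37 C, 5% CO2, then loaded with FRET substrate for 2 hr at room temperature.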
# [8] = target: Thyrotropin-releasing hormone receptor (Homo sapiens) (UniProt P34981); test: qHTS assay to identify small molecule antagonists of the thyrotropin-releasing hormone receptor (TRHR) signaling pathway (AID 1346877; active = well fitted inhibition curve with a large enough effect in the repeat runs, not every such curve was filed as active; note: series mostly up to about 51 µM)
# In short: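 Following an 18 h incubation at 37 °C and a 2 h calcium dye load, TRHR-HEK293 cells were exposed to compound (5 min, room temperature) and challenged with TRH, 1 nM final.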
# [9] = target: Thyrotropin-releasing hormone receptor (Homo sapiens) (UniProt P34981); test: qHTS assay to identify small molecule agonists of the thyrotropin-releasing hormone receptor (TRHR) signaling pathway (AID 1346891; calls by dose curve; note: series mostly up to about 58 µM)
# In short: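 TRHR-expressing HEK293 cells were plated 18 h at 37 °C/5% CO2, loaded with calcium dye 2 h at 37 °C, then given compound in DMSO; fluorescence was read kinetically for 3 min at 1 s intervals.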
# [10] = qHTS assay to identify small molecule antagonists of the TGF-beta/Smad signaling pathway - cell viability counter screen (AID 1346824); note: nearly all actives have a fitted effect of over 50% in size
# In short: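 SBE-bla HEK 293T cells were plated overnight at 37 C, then given compounds in DMSO plus TGF-beta1 (added as 0.25 ng/mL solution) for 5 hr. After the bla read, CellTiter-Glo was added to the same wells and luminescence read after 30 min at room temperature.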
# Progesterone receptor (Homo sapiens), sequence (P06401 whole entry, looked up): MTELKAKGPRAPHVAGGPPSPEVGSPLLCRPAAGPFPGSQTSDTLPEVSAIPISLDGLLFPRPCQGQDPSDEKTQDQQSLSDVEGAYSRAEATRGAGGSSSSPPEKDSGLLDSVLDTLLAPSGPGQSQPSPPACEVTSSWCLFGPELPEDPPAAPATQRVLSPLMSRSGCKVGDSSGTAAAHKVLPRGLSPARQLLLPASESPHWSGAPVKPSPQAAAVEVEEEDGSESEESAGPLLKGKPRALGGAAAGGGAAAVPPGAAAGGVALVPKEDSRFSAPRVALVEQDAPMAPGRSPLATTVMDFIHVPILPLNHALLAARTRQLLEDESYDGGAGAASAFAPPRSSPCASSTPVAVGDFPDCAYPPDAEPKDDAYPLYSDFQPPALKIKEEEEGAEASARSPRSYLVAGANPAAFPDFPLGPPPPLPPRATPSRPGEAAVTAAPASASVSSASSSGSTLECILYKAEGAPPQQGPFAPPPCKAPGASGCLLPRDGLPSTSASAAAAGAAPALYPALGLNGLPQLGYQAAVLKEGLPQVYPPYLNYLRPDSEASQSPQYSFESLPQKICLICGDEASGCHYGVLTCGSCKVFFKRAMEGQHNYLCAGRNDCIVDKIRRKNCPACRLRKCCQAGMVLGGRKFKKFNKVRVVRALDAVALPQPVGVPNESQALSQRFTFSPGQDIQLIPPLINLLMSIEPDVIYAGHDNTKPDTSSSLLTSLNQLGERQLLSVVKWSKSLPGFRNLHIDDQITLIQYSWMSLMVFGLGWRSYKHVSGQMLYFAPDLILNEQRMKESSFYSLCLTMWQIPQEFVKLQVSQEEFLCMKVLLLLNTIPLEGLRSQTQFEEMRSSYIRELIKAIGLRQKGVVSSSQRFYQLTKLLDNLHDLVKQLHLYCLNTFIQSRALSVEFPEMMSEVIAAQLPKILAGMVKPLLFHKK
# Thyrotropin-releasing hormone receptor (Homo sapiens), sequence (P34981 whole entry, looked up): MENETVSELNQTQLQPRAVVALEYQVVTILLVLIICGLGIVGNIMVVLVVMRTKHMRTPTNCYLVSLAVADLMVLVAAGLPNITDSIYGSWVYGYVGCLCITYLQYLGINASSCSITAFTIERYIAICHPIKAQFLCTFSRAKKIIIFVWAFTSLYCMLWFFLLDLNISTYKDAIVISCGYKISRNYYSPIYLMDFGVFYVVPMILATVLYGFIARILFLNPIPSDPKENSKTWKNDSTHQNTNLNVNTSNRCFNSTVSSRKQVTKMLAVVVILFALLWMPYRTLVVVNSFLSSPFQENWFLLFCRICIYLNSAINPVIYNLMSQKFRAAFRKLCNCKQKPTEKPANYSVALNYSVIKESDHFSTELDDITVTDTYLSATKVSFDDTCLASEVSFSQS
Structure (SMILES),Potency [1],Potency [2],Potency [3],Potency [4],Potency [5],outcome [6],outcome [7],outcome [8],Potency [9],outcome [10]
C=CCOCC(O)CO (stereo unspecified),inactive,inactive,inactive,inactive,inactive,inactive,inactive,inactive,inactive,
COC(=O)Nc1ccc(Cl)c(Cl)c1,inactive,inactive,30.5 µM (active),inactive,,inactive,inactive,inactive,inactive,
CC(C)C(=O)OC(=O)C(C)C,inactive,inactive,inactive,inactive,inactive,inactive,inactive,inactive,inactive,
O=S(=O)(O)c1cccc2c(S(=O)(=O)O)cccc12,inactive,inactive,inactive,,inactive,inactive,inactive,inactive,inactive,
CC(C)CC(C)(N)C#N (stereo unspecified),inactive,inactive,inactive,,inactive,inactive,inactive,inactive,inactive,inactive
Cc1coc2ccccc2c1=O,inactive,inactive,inactive,inactive,inactive,inactive,inactive,inactive,inactive,
Cc1ncc(COP(=O)(O)O)c(C=O)c1O,inactive,inactive,inactive,,inactive,inactive,inactive,inactive,inactive,inactive
C[C@@H]1CCC[C@H](C)N1,inactive,inactive,inactive,inactive,inactive,inactive,inactive,,,
Nc1ccn([C@@H]2O[C@H](CO)[C@@H](O)[C@@H]2O)c(=O)n1,inactive,inactive,inactive,,inactive,inactive,inactive,inactive,inactive,inactive
CCN1C=CN(C)C1C (stereo unspecified),inactive,inactive,inactive,inactive,inactive,inactive,inactive,inactive,inactive,
Cc1ccc(-c2ccccc2C#N)cc1,inactive,inactive,inactive,inactive,,inactive,inactive,inactive,inactive,inactive
Cc1nc(C2CCCCC2)c(-c2ccc(S(N)(=O)=O)c(F)c2)o1,inactive,inactive,26.6 µM (active),,,inactive,inactive,inactive,inactive,inactive
O=CN(CCO)CCO,inactive,inactive,inactive,inactive,inactive,inactive,inactive,inactive,inactive,
COCCOCC(OC)OC,inactive,inactive,inactive,inactive,inactive,inactive,inactive,inactive,inactive,
O=C(CO)[C@@H](O)[C@H](O)[C@@H](O)CO,inactive,inactive,inactive,inactive,inactive,inactive,inactive,inactive,inactive,
CC(C)NNC(=O)c1ccncc1,inactive,inactive,inactive,inactive,inactive,inactive,inactive,,,
C=C[Si](OC(C)=O)(OC(C)=O)OC(C)=O,inactive,inactive,inactive,inactive,inactive,inactive,inactive,inactive,inactive,
OCCCCCO,inactive,inactive,inactive,,inactive,inactive,inactive,inactive,inactive,inactive
CC(=O)O[C@@]12CO[C@@H]1C[C@H](O)[C@@]1(C)C(=O)[C@H](O)C3=C(C)[C@@H](OC(=O)[C@H](O)[C@@H](NC(=O)OC(C)(C)C)c4ccccc4)C[C@@](O)([C@@H](OC(=O)c4ccccc4)[C@H]21)C3(C)C,inactive,inactive,inactive,,,inactive,inactive,,,inactive
O=C(O)CC(C(=O)O)S(=O)(=O)O (stereo unspecified),inactive,inactive,inactive,,inactive,inactive,inactive,inactive,inactive,inactive
CCC1C(=O)OCC1Cc1cncn1C (stereo unspecified),inactive,inactive,inactive,inactive,,inactive,inactive,inactive,inactive,inactive
CCCOC(=O)CC,inactive,inactive,inactive,inactive,,inactive,inactive,inactive,inactive,inactive
c1coc(CNc2ncnc3nc[nH]c23)c1,inactive,inactive,inactive,inactive,,inactive,inactive,inactive,inactive,inactive
CCCCCCCCCC[N+](C)(C)[O-],inactive,inactive,inactive,inactive,inactive,inactive,inactive,inactive,inactive,
